Assay results published in PubChem BioAssay (EPA / NIEHS).
Active and inactive are the calls of the source. How the source made its calls: active means hit-call score of the fitted dose curve at least 0.9, where 1 is the maximum; inactive means score below 0.9.

How the values were obtained:
Details in all cases: mRNA level, 48 h; actives raise or lower the signal
CYP4A11 (gene 1579) = assay: LTEA_HepaRG_CYP4A11: Life Technologies and Expression Analysis (LTEA) Assay for CYP4A11 using HepaRG (AID 2283486)
Summary of the method: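 Differentiated HepaRG cells, 48 h after plating, exposed in duplicate for 48 h to 8 half-log concentrations up to 100 uM in 0.5% DMSO in serum-free induction medium. CYP4A11 mRNA measured by TaqMan qRT-PCR, normalized to ACTB, GAPDH and POLR2A.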

[1] = read-out: Cytochrome P450 3A4 (Homo sapiens) (UniProt P08684); assay: LTEA_HepaRG_CYP3A4: Life Technologies and Expression Analysis (LTEA) Assay for CYP3A4 using HepaRG (AID 2283487)
Summary of the method: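 CYP3A4 transcript measured by TaqMan qRT-PCR and normalized to three housekeeping genes after 48 h chemical exposure of human HepaRG cells. Top concentration 100 uM, half-log steps, 0.5% DMSO vehicle; gain or loss fitted against DMSO baseline.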

[2] = read-out: DNA damage-inducible transcript 3 (DDIT3), DDIT3 (gene 1649); assay: LTEA_HepaRG_DDIT3: Life Technologies and Expression Analysis (LTEA) Assay for DNA damage-inducible transcript 3 (DDIT3) using HepaRG (AID 2283488)
Summary of the method: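 Differentiated human HepaRG cells in serum-free induction medium were exposed in duplicate for 48 h to 8 concentrations (top 100 uM, half-log steps, 0.5% DMSO). DDIT3 mRNA measured by TaqMan qRT-PCR, normalized to ACTB/GAPDH/POLR2A; bidirectional fit versus DMSO.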

[3] = read-out: Early growth response protein 1 (EGR1) transcription factor, EGR1 (gene 1958); assay: LTEA_HepaRG_EGR1: Life Technologies and Expression Analysis (LTEA) Assay for Early growth response protein 1 (EGR1) transcription factor using HepaRG (AID 2283490)
Summary of the method: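 Differentiated HepaRG cells in serum-free induction medium exposed 48 hours, duplicate, to 8 half-log concentrations up to 100 uM in 0.5% DMSO. EGR1 mRNA measured by TaqMan qRT-PCR, normalized to ACTB, GAPDH, POLR2A; bidirectional fit versus DMSO.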

[4] = read-out: Ezrin (EZR), EZR (gene 7430); assay: LTEA_HepaRG_EZR: Life Technologies and Expression Analysis (LTEA) Assay for Ezrin (EZR) using HepaRG (AID 2283491)
Summary of the method: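 HepaRG, 48 h chemical exposure, 8-pt half-log series from 100 uM, 0.5% DMSO vehicle, duplicates. Read-out: EZR mRNA by TaqMan qRT-PCR (Fluidigm array), housekeeping-normalized; bidirectional curve fit vs DMSO baseline.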

[5] = read-out: Cytochrome P450 3A7 (Homo sapiens) (UniProt P24462); assay: LTEA_HepaRG_CYP3A7: Life Technologies and Expression Analysis (LTEA) Assay for CYP3A7 using HepaRG (AID 2283492)
Summary of the method: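 Differentiated HepaRG cells in serum-free induction medium exposed 48 h in duplicate to 8-point half-log series from 100 uM top in 0.5% DMSO. CYP3A7 mRNA by qRT-PCR, normalized to ACTB/GAPDH/POLR2A, bidirectional fit versus DMSO.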

CYP3A5 (gene 1577) = assay: LTEA_HepaRG_CYP3A5: Life Technologies and Expression Analysis (LTEA) Assay for CYP3A5 using HepaRG (AID 2283493)
Summary of the method: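 Differentiated HepaRG cells in serum-free induction medium were dosed 48 h with test chemicals (8-point half-log series, top 100 uM, 0.5% DMSO, duplicate). CYP3A5 mRNA measured by qRT-PCR, normalized to ACTB, GAPDH, POLR2A; bidirectional fit versus DMSO.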

[6] = read-out: Fatty Acid-Binding Protein 1 (FABP1), FABP1 (gene 2168); assay: LTEA_HepaRG_FABP1: Life Technologies and Expression Analysis (LTEA) Assay for Fatty Acid-Binding Protein 1 (FABP1) using HepaRG (AID 2283494)
Summary of the method: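 Differentiated human HepaRG cells exposed 48 h in serum-free induction medium to eight half-log concentrations up to 100 uM (0.5% DMSO), duplicate. FABP1 mRNA by qRT-PCR, normalised to ACTB, GAPDH, POLR2A; bidirectional fitting against DMSO.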

[7] = read-out: Glutathione S-Transferase (GSTA2), GSTA2 (gene 2939); assay: LTEA_HepaRG_GSTA2: Life Technologies and Expression Analysis (LTEA) Assay for Glutathione S-Transferase (GSTA2) using HepaRG (AID 2283497)
Summary of the method: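 Differentiated human HepaRG cells were exposed in duplicate for 48 h in serum-free induction medium, 8 points from 100 uM top in half-log steps, 0.5% DMSO. GSTA2 mRNA was measured by TaqMan qRT-PCR, normalized to ACTB, GAPDH and POLR2A; bidirectional fit versus DMSO.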

[8] = read-out: Glutamate-cysteine ligase catalytic (GCLC), GCLC (gene 2729); assay: LTEA_HepaRG_GCLC: Life Technologies and Expression Analysis (LTEA) Assay for Glutamate-cysteine ligase catalytic (GCLC) using HepaRG (AID 2283498)
Summary of the method: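 Differentiated HepaRG cells exposed 48 h in serum-free induction medium, eight-point half-log series topping at 100 uM in 0.5% DMSO, duplicates. GCLC mRNA by qRT-PCR normalized to ACTB, GAPDH and POLR2A, fitted bidirectionally versus DMSO.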

[9] = read-out: growth arrest and DNA damage 45 (GADD45G), GADD45G (gene 10912); assay: LTEA_HepaRG_GADD45G: Life Technologies and Expression Analysis (LTEA) Assay for growth arrest and DNA damage 45 (GADD45G) using HepaRG (AID 2283499)
Summary of the method: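 Differentiated human HepaRG cells, 48 h post-plating, exposed 48 h in serum-free induction medium to 8 half-log concentrations (top 100 uM, 0.5% DMSO) in duplicate. GADD45G mRNA measured by Fluidigm TaqMan qRT-PCR, normalized to ACTB, GAPDH, POLR2A; bidirectional fit versus DMSO.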

[10] = read-out: Glutamate-cysteine ligase regulatory (GCLM), GCLM (gene 2730); assay: LTEA_HepaRG_GCLM: Life Technologies and Expression Analysis (LTEA) Assay for Glutamate-cysteine ligase regulatory (GCLM) using HepaRG (AID 2283500)
Summary of the method: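 Differentiated human HepaRG cells exposed 48 h in serum-free induction medium to 8-point half-log concentrations (top 100 uM, 0.5% DMSO), in duplicate. GCLM mRNA quantified by qRT-PCR, normalized to ACTB, GAPDH, POLR2A; bidirectional fitting versus DMSO.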

[11] = read-out: Glutathione S-transferase M3 (GSTM3), GSTM3 (gene 2947); assay: LTEA_HepaRG_GSTM3: Life Technologies and Expression Analysis (LTEA) Assay for Glutathione S-transferase M3 (GSTM3) using HepaRG (AID 2283501)
Summary of the method: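 Differentiated human HepaRG cells were exposed in duplicate for 48 h in serum-free induction medium, 8 points from 100 uM top in half-log steps, 0.5% DMSO. GSTM3 mRNA was measured by TaqMan qRT-PCR, normalized to ACTB, GAPDH and POLR2A; bidirectional fit versus DMSO.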

[12] = read-out: Heat shock 70 kDa protein 1 (HSPA1A), gene 3303; assay: LTEA_HepaRG_HSPA1A: Life Technologies and Expression Analysis (LTEA) Assay for Heat shock 70 kDa protein 1 (HSPA1A) using HepaRG (AID 2283502)
Summary of the method: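 Differentiated human HepaRG cells in serum-free induction medium were exposed in duplicate for 48 h to eight concentrations (top 100 uM, half-log steps, 0.5% DMSO). HSPA1A mRNA was quantified by qRT-PCR, normalized to ACTB, GAPDH and POLR2A, and fitted bidirectionally against DMSO.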

[13] = read-out: Hypoxia-inducible factor 1-alpha (Homo sapiens) (UniProt Q16665); assay: LTEA_HepaRG_HIF1A: Life Technologies and Expression Analysis (LTEA) Assay for Hypoxia-inducible factor 1 (HIF1A) Trancription factor using HepaRG (AID 2283503)
Summary of the method: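 HepaRG, 48 h exposure, 8-pt half-log series from 100 uM, 0.5% DMSO vehicle, duplicates. Readout: HIF1A transcript by qRT-PCR (Fluidigm array), housekeeping-normalised. Bidirectional curve fit vs DMSO baseline.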

[14] = read-out: 3-Hydroxy-3-Methylglutaryl-CoA Synthase 2 (HMGCS2), HMGCS2 (gene 3158); assay: LTEA_HepaRG_HMGCS2: Life Technologies and Expression Analysis (LTEA) Assay for 3-Hydroxy-3-Methylglutaryl-CoA Synthase 2 (HMGCS2) using HepaRG (AID 2283504)
Summary of the method: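 Human HepaRG cells in serum-free induction medium were exposed in duplicate for 48 h to 8-point half-log series from 100 uM top in 0.5% DMSO. HMGCS2 mRNA measured by TaqMan qRT-PCR, normalised to ACTB, GAPDH, POLR2A; bidirectional fit versus DMSO.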

[15] = read-out: Pro-epidermal growth factor (Homo sapiens) (UniProt P01133); assay: LTEA_HepaRG_EGF: Life Technologies and Expression Analysis (LTEA) Assay for Epidermal growth factor (EGF) using HepaRG (AID 2283489)
Summary of the method: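 HepaRG cells (~100,000/well, 48 h pre-culture) exposed in duplicate for 48 h in serum-free induction medium to 8 half-log concentrations up to 100 uM in 0.5% DMSO. EGF mRNA by qRT-PCR, normalized to ACTB/GAPDH/POLR2A; bidirectional fit versus DMSO.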

[16] = read-out: Cytochrome P450 4A22 (Homo sapiens) (UniProt Q5TCH4); assay: LTEA_HepaRG_CYP4A22: Life Technologies and Expression Analysis (LTEA) Assay for Cytochrome P450 4A22 (CYP4A22) using HepaRG (AID 2283495)
Summary of the method: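 Differentiated HepaRG cells in serum-free induction medium exposed 48 h in duplicate to eight half-log concentrations up to 100 uM in 0.5% DMSO. CYP4A22 mRNA quantified by TaqMan qRT-PCR, normalized to ACTB, GAPDH and POLR2A; bidirectional fit versus DMSO.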

[17] = read-out: Cytochrome P450 7A1 (Homo sapiens) (UniProt P22680); assay: LTEA_HepaRG_CYP7A1: Life Technologies and Expression Analysis (LTEA) Assay for Cytochrome P450 7A1 (CYP7A1) using HepaRG (AID 2283496)
Summary of the method: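 Gene expression endpoint in human HepaRG liver cells treated for 48 h with test chemicals (up to 100 uM, 0.5% DMSO). Values come from bidirectional concentration-response fitting versus DMSO.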

Measured: AC50

Chain of Hypoxia-inducible factor 1-alpha (Homo sapiens) (Q16665 whole entry, looked up): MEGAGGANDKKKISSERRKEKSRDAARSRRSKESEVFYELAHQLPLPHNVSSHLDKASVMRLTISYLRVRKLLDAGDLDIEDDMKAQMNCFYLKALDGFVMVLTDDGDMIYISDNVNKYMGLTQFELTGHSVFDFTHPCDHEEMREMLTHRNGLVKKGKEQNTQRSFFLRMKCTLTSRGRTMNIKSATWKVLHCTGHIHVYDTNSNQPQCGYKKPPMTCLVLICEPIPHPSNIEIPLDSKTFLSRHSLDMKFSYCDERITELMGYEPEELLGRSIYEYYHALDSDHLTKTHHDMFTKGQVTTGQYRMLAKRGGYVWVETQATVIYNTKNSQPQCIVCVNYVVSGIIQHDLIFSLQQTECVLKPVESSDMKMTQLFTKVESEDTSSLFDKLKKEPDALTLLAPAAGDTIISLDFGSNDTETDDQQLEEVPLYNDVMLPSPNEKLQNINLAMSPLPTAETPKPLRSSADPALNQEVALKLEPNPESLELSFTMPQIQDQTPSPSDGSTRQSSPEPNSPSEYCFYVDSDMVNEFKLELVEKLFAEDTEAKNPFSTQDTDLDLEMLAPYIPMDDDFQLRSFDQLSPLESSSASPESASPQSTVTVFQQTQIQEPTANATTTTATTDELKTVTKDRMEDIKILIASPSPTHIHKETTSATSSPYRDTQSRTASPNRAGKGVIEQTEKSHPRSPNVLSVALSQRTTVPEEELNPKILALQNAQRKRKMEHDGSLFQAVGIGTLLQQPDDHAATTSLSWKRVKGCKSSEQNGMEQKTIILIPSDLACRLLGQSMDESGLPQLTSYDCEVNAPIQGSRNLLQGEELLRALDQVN
Chain of Cytochrome P450 3A4 (Homo sapiens) (P08684 whole entry, looked up): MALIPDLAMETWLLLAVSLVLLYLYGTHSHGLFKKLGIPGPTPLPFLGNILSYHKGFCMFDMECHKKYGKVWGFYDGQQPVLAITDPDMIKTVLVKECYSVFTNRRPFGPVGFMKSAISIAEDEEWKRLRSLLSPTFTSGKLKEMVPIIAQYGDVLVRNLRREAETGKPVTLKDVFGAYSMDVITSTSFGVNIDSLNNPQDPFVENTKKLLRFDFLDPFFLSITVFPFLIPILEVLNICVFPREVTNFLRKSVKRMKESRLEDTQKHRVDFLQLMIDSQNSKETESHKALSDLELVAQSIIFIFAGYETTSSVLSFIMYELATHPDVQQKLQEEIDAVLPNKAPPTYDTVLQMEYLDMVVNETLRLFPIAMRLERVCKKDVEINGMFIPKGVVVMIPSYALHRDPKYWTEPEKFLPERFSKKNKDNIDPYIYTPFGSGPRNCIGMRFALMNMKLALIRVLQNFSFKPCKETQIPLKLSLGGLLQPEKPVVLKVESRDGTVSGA
Chain of Cytochrome P450 3A7 (Homo sapiens) (P24462 whole entry, looked up): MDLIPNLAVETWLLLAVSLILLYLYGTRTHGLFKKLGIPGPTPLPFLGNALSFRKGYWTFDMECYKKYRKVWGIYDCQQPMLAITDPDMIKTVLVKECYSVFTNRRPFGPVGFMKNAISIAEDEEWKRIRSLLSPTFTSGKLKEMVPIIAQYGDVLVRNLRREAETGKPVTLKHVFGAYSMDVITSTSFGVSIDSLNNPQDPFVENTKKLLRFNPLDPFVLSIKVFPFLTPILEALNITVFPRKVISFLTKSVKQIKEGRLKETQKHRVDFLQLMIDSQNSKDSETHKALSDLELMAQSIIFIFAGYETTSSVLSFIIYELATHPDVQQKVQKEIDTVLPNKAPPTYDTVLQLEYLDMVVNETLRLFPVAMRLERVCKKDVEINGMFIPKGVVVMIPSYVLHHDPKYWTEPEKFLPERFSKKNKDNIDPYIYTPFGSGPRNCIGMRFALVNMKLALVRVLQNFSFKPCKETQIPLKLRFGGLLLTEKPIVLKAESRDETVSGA

c1ccc(-c2ccccc2)cc1
inactive: CYP4A11 (gene 1579) | [1] | [2] | [3] | [4] | [5] | CYP3A5 (gene 1577) | [6] | [7] | [8] | [9] | [10] | [11] | [12] | [13] | [14]

CO/C=C(/C(=O)OC)c1ccccc1COc1cccc(C(F)(F)F)n1
inactive: [3] | [8] | [12]
active: CYP4A11 (gene 1579) 3.9 µM | [1] 8.05 µM | [2] 8.83 µM | [15] 50 µM | [4] 5.1 µM | [5] 3.4 µM | CYP3A5 (gene 1577) 12.1 µM | [6] 5.35 µM | [16] 5.06 µM | [17] 8.85 µM | [7] 9.29 µM | [9] 6.56 µM | [10] 8.95 µM | [11] 50 µM | [13] 32 µM | [14] 6.85 µM

CC#Cc1cc(C)nc(Nc2ccccc2)n1
inactive: [2] | [15] | [3] | [4] | [9] | [12] | [13]
active: CYP4A11 (gene 1579) 1.1 µM | [1] 28.2 µM | [5] 41.6 µM | CYP3A5 (gene 1577) 15.6 µM | [6] 13.7 µM | [16] 1.05 µM | [17] 13.8 µM | [7] 28 µM | [8] 32.8 µM | [10] 50 µM | [11] 14.5 µM | [14] 32.5 µM

Cc1cccc([N+](=O)[O-])c1
inactive: CYP4A11 (gene 1579) | [1] | [2] | [3] | [4] | [5] | CYP3A5 (gene 1577) | [6] | [7] | [8] | [9] | [10] | [11] | [12] | [13] | [14]

Clc1ccc(C(c2ccccc2Cl)C(Cl)(Cl)Cl)cc1 (stereo unspecified)
inactive: [15] | [4] | CYP3A5 (gene 1577) | [7] | [8] | [10] | [11] | [13]
active: CYP4A11 (gene 1579) 40.7 µM | [1] 2.46 µM | [2] 74.6 µM | [3] 11.9 µM | [5] 0.41 µM | [6] 33.9 µM | [17] 15.3 µM | [9] 90 µM | [12] 12 µM | [14] 50 µM

CCC(C)c1cc([N+](=O)[O-])cc([N+](=O)[O-])c1O (stereo unspecified)
active: CYP4A11 (gene 1579) 2.78 µM | [1] 2.37 µM | [2] 5.95 µM | [15] 1.97 µM | [3] 17.1 µM | [4] 3.74 µM | [5] 1.57 µM | CYP3A5 (gene 1577) 15.5 µM | [6] 1.27 µM | [16] 2.35 µM | [17] 2.67 µM | [7] 2.72 µM | [8] 1.29 µM | [9] 4.96 µM | [10] 50 µM | [11] 4.16 µM | [12] 2.49 µM | [13] 18.5 µM | [14] 2.93 µM

CCC(C)(c1ccc(O)cc1)c1ccc(O)cc1
inactive: CYP4A11 (gene 1579) | [1] | [2] | [15] | [3] | [4] | [5] | CYP3A5 (gene 1577) | [6] | [16] | [7] | [8] | [9] | [10] | [11] | [12] | [13] | [14]
active: [17] 50 µM
